Experimental data taken from PubChem BioAssay (Tox21).
Inconclusive results are not listed. Activity calls are given as the source filed them. Unless noted, the call rests on the fitted dose curve; in most records, active means well fitted curve in the direction sought with a large enough effect in the repeat runs; inconclusive means weak or mixed curves; inactive means no such curve, though single readings can be large; an effect the other way counts as inactive or inconclusive.

How the values were obtained:
[1] = qHTS assay to identify small molecule antagonists of the estrogen receptor alpha (ER-alpha) signaling pathway using the BG1 cell line in the presence of 0.1 nM 17-beta-estradiol - cell viability counter screen (AID 1259241); further: nearly all actives have a fitted effect of over 40% in size
Procedure, shortened: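 Cells were plated and left 24 hr, compounds in DMSO were pinned in, 17beta-estradiol was added to 0.1 nM final, and after 22 hr CellTiter-Fluor reagent was added for 30 min before fluorescence was read.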

[2] = qHTS assay to identify small molecule antagonists of the androgen receptor (AR) signaling pathway using the MDA cell line in the presence of 0.5 nM R1881 - cell viability counter screen (AID 1259242); further: nearly all actives have a fitted effect of over 45% in size
Procedure, shortened: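 qHTS format. MDA-kb2 (MMTV-luc, AR/GR responsive) + cpd + 0.5 nM R1881 final, 16 hr 37C/0% CO2 → CellTiter-Fluor 30 min → fluorescence intensity.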

[3] = biological target: Estrogen receptor (Homo sapiens) (UniProt P03372); assay: qHTS assay to identify small molecule antagonists of the estrogen receptor alpha (ER-alpha) signaling pathway using the BG1 cell line in the presence of 0.1 nM 17-beta-estradiol (AID 1259244); further: nearly all actives have a fitted effect of over 50% in size
Procedure, shortened: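 Reporter is a stably transfected luciferase under four estrogen responsive elements in VM7Luc4E2 cells expressing native full-length ER-alpha; inhibition of 0.1 nM (final) 17beta-estradiol-driven signal over 22 h is read by luminescence.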

[4] = qHTS assay to identify small molecule HDAC inhibitors (AID 1259364);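 further: wild-type HCT-116 cells with endogenous class I/II HDAC activity; top concentration of the series differs between compounds; nearly all actives have a fitted effect of over 45% in size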
Procedure, shortened: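 Quantitative high-throughput format: overnight-seeded HCT-116 cells got compounds for 2 hr at 37C; HDAC-Glo I/II reagent added, 30 min RT, luminescence measured.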

[5] = qHTS assay to identify small molecule HDAC inhibitors - cell viability counter screen (AID 1259365); further: series mostly up to about 92 µM; nearly all actives have a fitted effect of over 50% in size
Procedure, shortened: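 Counter screen in wild-type HCT-116 cells: compounds dissolved in DMSO are pin-transferred onto overnight-plated cells and left 2hr at 37C. ATP-based CellTiter-Glo luminescence then measures viable cells.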

[6] = qHTS assay to identify small molecule agonists of the sonic hedgehog signaling (Shh) pathway - cell viability counter screen (AID 1259366); further: nearly all actives have a fitted effect of over 50% in size
Procedure, shortened: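 Cells are plated at 2,000 per well and left 4hr at 37C, 5% CO2 before compound addition. After 23hr of treatment, CellTiter-Fluor reagent is added for 1hr at 37C and fluorescence is measured.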

[7] = qHTS assay to identify small molecule antagonists of the sonic hedgehog signaling (Shh) pathway - cell viability counter screen (AID 1259367); further: nearly all actives have a fitted effect of over 55% in size
Procedure, shortened: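 Fluorescence read-out (CellTiter-Fluor, 1 hr at 37C) taken after 23 hr compound treatment of 3T3 Gli1-Luc cells stimulated with conditioned medium. Cells were seeded at 2,000 per well and pre-incubated 4 hr.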

[8] = qHTS assay to identify small molecule agonists of the sonic hedgehog signaling (Shh) pathway (AID 1259368; calls by dose curve;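 further: NIH/3T3-derived 3T3Gli1-Luc cells carrying a stable Gli1-driven firefly luciferase reporter; series mostly up to about 92 µM; nearly all actives have a fitted effect of over 15% in size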)
Procedure, shortened: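 Quantitative high-throughput format using a Gli1-driven firefly luciferase reporter line derived from NIH/3T3 cells. After a 24 hr compound treatment at 37 C and 5% CO2, luminescence reported Gli1 response element activity.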

[9] = qHTS assay to identify small molecule antagonists of the sonic hedgehog signaling (Shh) pathway (AID 1259369; calls by dose curve; further: nearly all actives have a fitted effect of over 45% in size)
Procedure, shortened: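 Stable Gli1-Luc reporter NIH/3T3 clone; quantitative HTS in stimulated mode with conditioned medium. Luminescence measured after 24hr compound treatment at 37 C.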

[10] = biological target: Estrogen receptor beta (Homo sapiens) (UniProt Q92731); assay: qHTS assay to identify small molecule antagonists of the estrogen receptor beta (ER-beta) signaling pathway (AID 1259378; active means well fitted inhibition curve with a large enough effect in the signal ratio in the repeat runs, not every such curve was filed as active; the % refers to the signal ratio)
Procedure, shortened: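 ER-beta-UAS-bla HEK293T cells in 2% charcoal-stripped FBS medium treated with compound plus 1nM final 17-beta-estradiol for 16 hr at 37C. Beta-lactamase reporter read by FRET substrate fluorescence after 2 hours at room temperature.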

[11] = qHTS assay to identify small molecule agonists of the androgen receptor (AR) signaling pathway in the presence of an antagonist - cell viability counter screen (AID 1259379);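 further: MDA-kb2 human breast cancer cells carrying an MMTV luciferase reporter; series mostly up to about 92 µM; nearly all actives have a fitted effect of over 25% in size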
Procedure, shortened: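 Nilutamide-containing (3.0uM final) MDA-kb2 cultures, 3,000 cells/well, were treated with compounds across 15 concentrations. After 16 hr at 37C with no CO2, cell viability was determined by CellTiter-Fluor fluorescence in the luciferase assay wells.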

[12] = qHTS assay to identify small molecule agonists of the estrogen receptor beta (ER-beta) signaling pathway - cell viability counter screen (AID 1259380); further: nearly all actives have a fitted effect of over 30% in size
Procedure, shortened: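 Steps: plate ER-beta-UAS-bla HEK293T cells, rest 6 hr; add compounds in DMSO; incubate 16 hr at 37C, 5% CO2; add FRET substrate 2 hr; add CellTiter-Glo, wait 30 min at room temperature; read luminescence.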

[13] = qHTS assay to identify small molecule antagonists of the estrogen receptor beta (ER-beta) signaling pathway - cell viability counter screen (AID 1259382); further: series mostly up to about 92 µM; nearly all actives have a fitted effect of over 55% in size
Procedure, shortened: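 Viability is scored by CellTiter-Glo luminescence (30 min, room temperature) in ER-beta-UAS-bla HEK293T wells already read for reporter fluorescence. Compound exposure lasts 16 hr at 37C alongside 1nM 17-beta-estradiol in charcoal-stripped serum medium.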

[14] = biological target: Estrogen receptor (Homo sapiens) (UniProt P03372); assay: qHTS assay to identify small molecule agonists of the estrogen receptor alpha (ER-alpha) signaling pathway in the presence of an antagonist (AID 1259383; calls by dose curve; further: top concentration of the series differs between compounds; nearly all actives have a fitted effect of over 15% in size)
Procedure, shortened: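 Readout was ERE-driven luciferase luminescence in VM7Luc4E2 cells, which express full-length ER-alpha endogenously. Compounds were tested at 15 concentrations for 22hr alongside 10.0nM ICI-182,780 (final concentration).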

[15] = qHTS assay to identify small molecule agonists or antagonists of the thyroid stimulating hormone receptor (TSHR) signaling pathway - wild type cell line counter screen (AID 1259384; calls by dose curve)
Procedure, shortened: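 Wild-type Hek293 cells, 800/well, 18 h at 37C, then compound with Ro20-1724 for 30 min RT. cAMP by HTRF (cAMP-d2/anti-cAMP cryptate), 1 h RT, fluorescence read. 15 concentrations, triplicates.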

[16] = biological target: Thyrotropin receptor (Homo sapiens) (UniProt P16473); assay: qHTS assay to identify small molecule antagonists of the thyroid stimulating hormone receptor (TSHR) signaling pathway (AID 1259385; calls by dose curve; further: nearly all actives have a fitted effect of over 20% in size)
Procedure, shortened: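 TSHR-HEK293 cells (800/well) plated 18 h, then compounds with Ro20-1724 and TSH at 1.5 ng/mL final, 30 min at room temperature. cAMP quantified by HTRF (cAMP-d2/anti-cAMP-cryptate, 1 h); 15 concentrations in triplicate.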

[17] = biological target: Estrogen receptor beta (Homo sapiens) (UniProt Q92731); assay: qHTS assay to identify small molecule agonists of the estrogen receptor beta (ER-beta) signaling pathway (AID 1259377; active means well fitted activation curve with a large enough effect in the signal ratio in the repeat runs, not every such curve was filed as active; the % refers to the signal ratio)
Procedure, shortened: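 Agonist mode cell assay in GripTite HEK293T cells expressing an ER-beta fusion that drives beta-lactamase from an Upstream Activator Sequence; 16 hr compound exposure at 37C, then 2 h LiveBLAzer B/G FRET substrate at room temperature, fluorescence read-out.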

Measured: Potency

Estrogen receptor beta (Homo sapiens), sequence (Q92731 whole entry, looked up, the tested form may be a part): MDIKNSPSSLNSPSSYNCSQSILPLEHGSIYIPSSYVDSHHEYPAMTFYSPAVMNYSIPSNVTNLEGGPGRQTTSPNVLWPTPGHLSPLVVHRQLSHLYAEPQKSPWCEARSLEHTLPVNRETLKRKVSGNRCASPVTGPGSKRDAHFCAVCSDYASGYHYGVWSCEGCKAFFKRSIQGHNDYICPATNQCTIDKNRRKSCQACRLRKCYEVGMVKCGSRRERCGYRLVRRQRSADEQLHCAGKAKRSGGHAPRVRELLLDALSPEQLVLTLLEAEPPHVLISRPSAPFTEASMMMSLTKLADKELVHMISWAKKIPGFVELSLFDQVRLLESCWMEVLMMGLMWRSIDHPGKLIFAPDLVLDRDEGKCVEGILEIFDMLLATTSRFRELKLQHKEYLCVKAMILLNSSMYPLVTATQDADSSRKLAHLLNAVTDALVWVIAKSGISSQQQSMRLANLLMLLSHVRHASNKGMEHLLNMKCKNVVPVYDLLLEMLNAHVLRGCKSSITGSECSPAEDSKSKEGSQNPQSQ
Estrogen receptor (Homo sapiens), sequence (P03372 whole entry, looked up): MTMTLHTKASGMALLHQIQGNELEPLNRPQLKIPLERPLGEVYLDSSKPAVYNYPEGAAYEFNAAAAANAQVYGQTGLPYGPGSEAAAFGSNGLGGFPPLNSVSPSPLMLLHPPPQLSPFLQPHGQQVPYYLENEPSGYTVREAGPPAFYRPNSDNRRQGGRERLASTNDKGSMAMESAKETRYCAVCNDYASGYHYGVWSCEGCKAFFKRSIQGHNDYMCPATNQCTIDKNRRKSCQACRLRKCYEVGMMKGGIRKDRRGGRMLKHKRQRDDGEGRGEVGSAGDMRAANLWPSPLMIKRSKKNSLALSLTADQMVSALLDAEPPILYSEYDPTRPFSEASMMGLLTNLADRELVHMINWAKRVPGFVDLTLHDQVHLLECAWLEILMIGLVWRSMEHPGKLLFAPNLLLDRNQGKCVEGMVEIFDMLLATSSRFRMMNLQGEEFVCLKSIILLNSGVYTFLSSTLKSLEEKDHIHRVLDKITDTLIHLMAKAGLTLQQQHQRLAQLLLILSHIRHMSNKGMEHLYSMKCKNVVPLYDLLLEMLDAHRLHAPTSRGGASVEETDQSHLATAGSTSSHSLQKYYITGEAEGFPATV
Thyrotropin receptor (Homo sapiens), sequence (P16473 whole entry, looked up): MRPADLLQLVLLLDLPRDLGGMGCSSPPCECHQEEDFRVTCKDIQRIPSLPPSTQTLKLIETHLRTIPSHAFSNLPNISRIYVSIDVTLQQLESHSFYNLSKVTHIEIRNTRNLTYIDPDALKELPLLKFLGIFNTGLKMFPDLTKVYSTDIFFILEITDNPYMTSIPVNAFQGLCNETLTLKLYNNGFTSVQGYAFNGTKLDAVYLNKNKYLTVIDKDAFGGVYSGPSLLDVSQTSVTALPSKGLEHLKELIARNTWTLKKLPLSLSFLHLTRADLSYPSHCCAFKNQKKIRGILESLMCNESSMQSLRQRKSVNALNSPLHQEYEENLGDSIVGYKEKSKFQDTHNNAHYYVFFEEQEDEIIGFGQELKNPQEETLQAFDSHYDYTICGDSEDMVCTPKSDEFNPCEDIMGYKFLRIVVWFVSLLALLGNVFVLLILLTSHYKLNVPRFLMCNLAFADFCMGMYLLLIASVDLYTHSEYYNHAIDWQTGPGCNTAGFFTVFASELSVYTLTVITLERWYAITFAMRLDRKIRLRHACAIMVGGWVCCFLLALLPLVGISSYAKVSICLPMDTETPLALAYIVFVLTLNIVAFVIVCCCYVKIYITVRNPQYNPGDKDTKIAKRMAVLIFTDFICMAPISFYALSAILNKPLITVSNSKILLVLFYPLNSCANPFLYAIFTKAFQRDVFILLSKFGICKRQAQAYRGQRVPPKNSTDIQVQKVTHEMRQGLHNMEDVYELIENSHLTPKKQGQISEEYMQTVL

ClC(Cl)(Cl)Cl
not listed: [17]
inactive: all other assays above

CCN[C@@H](C)Cc1cccc(C(F)(F)F)c1
not listed: [10] | [11] | [17]
inactive: all other assays above

S=C=S
not listed: [9]
inactive: all other assays above

CN(C)CCN(C)C
not listed: [9] | [12] | [14] | [17]
inactive: all other assays above

CCCC[N+](=O)[O-]
not listed: [10] | [17]
inactive: all other assays above

OCC(Cl)CCl (stereo not drawn)
not listed: [14] | [15] | [16] | [17]
inactive: all other assays above

C=CCC1(C(C)CC)C(=O)NC(=O)NC1=O (stereo not drawn)
not listed: [10] | [17]
inactive: all other assays above

C1CN2CCC1CC2
not listed: [9]
inactive: all other assays above

CS(=O)(=O)c1ccc(C(=O)C2C(=O)CCCC2=O)c(Cl)c1COCC(F)(F)F
not listed: [10] | [17]
inactive: all other assays above

O=C(O)c1c(Cl)ccc2cc(Cl)cnc12
not listed: [9]
inactive: all other assays above

N=C(N)[Se]
not listed: [12] | [17]
inactive: all other assays above

CCNc1nc(NCC)nc(SC)n1
not listed: [9] | [17]
inactive: all other assays above

N[C@@H](Cc1ccc(Oc2cc(I)c(O)c(I)c2)c(I)c1)C(=O)O
not listed: [15] | [16] | [17]
inactive: all other assays above
